Bioassay records (PubChem)
Sampled rows, rich in hits. Any-hit rate of the full collection: about 1.8%.
TrxR1 substrate = is turned over as a substrate by rat TrxR1 | O89049 | purified TrxR1 substrate turnover, NADPH consumption readout | Potency, µM (highest dose often 114 µM), for inactives: at the highest dose activity change, negative = substrate turnover | 0.01% of 390,000 active; also: nearly all actives have a fitted effect of over 50% in size
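Rat TrxR1, dispensed at 90 nM, was prereduced with 400 uM NADPH (final) for 5 min at ~22 deg C, then incubated with compound 15 min before 400 uM selenite. A first-read NADPH fluorescence drop versus no-compound background flagged substrates.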
KAT2A inh = GCN5L2 (KAT2A) acetyltransferase inhibition; AID 504327; Q92830; GCN5L2 HAT assay, ThioGlo1 CoA-SH fluorescence; 0.21% of 390,000 active; Potency, µM (titrated, usually from 58.9 µM), inactives show at the top dose activity change, negative = inhibition, hits mostly inhibitors
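ThioGlo1-coupled HAT assay: 20nM GCN5L2, 70uM acetyl-CoA, 75uM H3(1-25) peptide, pH 7.5. Fluorescence read at 340/540nm at start and after 20 min at room temperature.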
VDR inhibitor = vitamin D3 receptor (human) inhibition; P11473; VDR-SRC2-3 peptide fluorescence polarization, 2 h; Potency, µM, for the others: max response, negative = inhibition, hits mostly inhibitors; 0.93% of 400,000 active; AID 504847
Target sequence (P11473 whole entry, looked up): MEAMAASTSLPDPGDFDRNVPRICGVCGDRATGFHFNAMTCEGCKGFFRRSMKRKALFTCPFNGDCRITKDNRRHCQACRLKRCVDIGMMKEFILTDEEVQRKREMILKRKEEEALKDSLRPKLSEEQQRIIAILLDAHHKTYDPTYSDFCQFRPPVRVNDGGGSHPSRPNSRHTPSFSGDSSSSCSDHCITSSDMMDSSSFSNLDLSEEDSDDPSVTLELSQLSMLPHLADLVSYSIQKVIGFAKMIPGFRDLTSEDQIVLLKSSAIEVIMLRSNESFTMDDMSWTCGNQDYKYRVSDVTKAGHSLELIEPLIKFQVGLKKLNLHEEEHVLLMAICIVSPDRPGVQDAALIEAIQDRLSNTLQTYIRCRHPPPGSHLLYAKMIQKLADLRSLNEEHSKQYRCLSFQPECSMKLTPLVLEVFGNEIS
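Compounds are added to VDR with labelled SRC2-3 coactivator peptide and held 2 h at room temperature. Inhibition of the VDR–peptide interaction is then read as a change in fluorescence polarization.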
TrxR1 inh = inhibitors of rat thioredoxin reductase 1. Potency, µM (highest dose often 114 µM), for the others: at the top dose activity change, negative = inhibition, usual class: inhibitors. recombinant rTrxR1, NADPH fluorescence consumption, selenite substrate. AID 588453. 1% of 390,000 active; also: nearly all actives have a fitted effect of over 65% in size
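Rat TrxR1 (90 nM in the dispensed reagent) was pre-reduced with 400 uM NADPH for 5 min at room temperature, then incubated with compound for 15 min. After 400 uM selenite was added, NADPH fluorescence (Ex 340/Em 450 nm) was followed for 8 min.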
Numbers without * were called inactive; i = inactive; ? = inconclusive; nt = not tested or not shown; ! = not active in a repeat; [ ] = another dose, or the depositor's remark. Calls follow the shape of the dose curve; as a rule, active = well fitted curve in the direction sought with a large enough effect; inconclusive = small, poorly fitted or top-dose-only effect, or another doubt; inactive = no such curve, though single readings can be large; an effect the other way counts as inactive or inconclusive. % is scaled to controls: 0 for no effect and ±100 for the full control effect; potency is read from the fitted curve at half-maximal effect.

SMILES	TrxR1 substrate	KAT2A inh	VDR inhibitor	TrxR1 inh
CC1(C)CC[C@]2(C(=O)n3ccnc3)CC[C@]3(C)[C@H](C(=O)C=C4[C@@]5(C)C=C(C#N)C(=O)C(C)(C)[C@@H]5CC[C@]43C)[C@@H]2C1	16%[57.1 µM]	nt	45µM*	11%[11.4 µM]
COc1cc2cc(CN(Cc3nnnn3Cc3ccco3)C3CCCCC3)c(=O)[nH]c2cc1OC	24%	-21%	-1%	11µM*
CCN(CC)c1ccc(N=Cc2ccc(N(CC)CC)cc2O)cc1	-7%	-23%	50µM*	5%
COc1ccc(/C=C/C(=O)c2ccc(O)cc2O)cc1	nt	-28%	?	nt
CNc1ccc(Br)cc(C(=O)/C=C/c2ccc3c(c2)OCO3)c1=O	-10%	0%	79µM*	14µM*
O=C(CSc1ccc(-c2ccco2)nn1)c1ccccc1	-6%	39%	-30%	28µM*
CCOC(=O)c1c(NC(=O)c2ccccc2Br)sc2c1CCc1ccccc1-2	14%[57.1 µM]	-14%	79µM*	-1%[57.1 µM]
COc1ccc(C2=NS(=O)(=O)N(C)C(C(=O)N3CCOCC3)=C2)cc1	-1%[57.1 µM]	-11%	-11%	9%[57.1 µM]
COc1ccccc1Nc1n[nH]c(=S)s1	12%[57.1 µM]	6.3µM*	?	-5%[57.1 µM]
O=C(/C=C/c1cccc([N+](=O)[O-])c1)c1ccco1	-4%	?	?	18µM*
COc1ccc(C(C2C(=O)CC(C)(C)CC2=O)C2C(=O)CC(C)(C)CC2=O)cc1	1%	1%	56µM*	?
Cc1cc(C)cc(N2C(=O)CC(Sc3ccccc3C(=O)O)C2=O)c1 (configuration not stated)	6%[57.1 µM]	-7%	?	-83%
CN(C)c1ccc(NC(=O)Nc2csc3ccccc23)cc1	-1%	-6%	0%	5%
CC(=O)C1=C(C)NC2(O)c3ccccc3C(=O)C12O (configuration not stated)	-22%[57.1 µM]	-4%	-18%	9%[57.1 µM]
Cc1ccccc1N1C(S)=C(C#N)C(=O)NC12CCCCC2	-9%	-28%	32µM*	?
CCOC(=O)c1cc2c(=O)n3ccccc3nc2n(Cc2ccco2)c1=NC(=O)c1cccc(OC)c1	16%	-10%	1%	-40%
O=C(CCOc1ccccc1)N(Cc1cccnc1)c1nc2ccc(F)cc2s1	3%[57.1 µM]	-4%	-10%	7.1µM*
N#CC[n+]1cccc(Br)c1	11%[0.0914 µM]	nt	nt	-14%
Cc1ccc(-c2cc(C(=O)Nc3cccnc3)c3ccccc3n2)o1	20%	?	-25%	8.9µM*
COc1ccc(OCC(=O)Nc2cc(-c3cccc(Cl)c3)nn2-c2ccccc2)cc1	0%[57.1 µM]	-4%	17%	17%[57.1 µM]
O=C(NC1CCCCC1)c1cc2c(Cl)nc3ccccc3c2s1	9%	-11%	-17%	21%
CC(=O)Nc1ccc(Sc2ccc([N+](=O)[O-])o2)cc1	-1%	nt	?	4.5µM*
CC(=O)c1ccc2c(c1)C1C=CCC1C(c1ccc(S(=O)(=O)N3CCOCC3)cc1)N2 (configuration not stated)	-9%	-9%	-25%	50µM*
c1coc(CSSCc2ccco2)c1	1%	3%	22µM*	?
O=c1oc2c(CN3CCN(CCO)CC3)c(O)ccc2cc1-c1ccccn1	i	?	-5%	45µM*
SMILES	TrxR1 substrate	KAT2A inh	VDR inhibitor	TrxR1 inh
N#C/C(=C/c1cccc([N+](=O)[O-])c1)C(=O)Nc1ccccc1O	-6%	-2%	?	-24%
Nc1nc(SCc2ccccc2)c2[nH]cnc2n1	-4%	-3%	0%	4%
O=C(O)c1ccccc1Oc1ccc(Oc2ccccc2)cc1	2%	-1%	-27%	27%
CC(C)CN(C[C@@H](OP(=O)(O)O)[C@H](Cc1ccccc1)NC(=O)O[C@@H]1CCOC1)S(=O)(=O)c1ccc(N)cc1	nt	-15%	-11%	nt
CC1(C)Cc2c(C#N)c(N3CCN(C(=O)c4ccccc4)CC3)nc(-c3ccco3)c2CS1	6%	?	?	32µM*
COC1C(OC(=O)/C=C/C=C/C=C/C=C/C(=O)O)CCC2(CO2)C1C1(C)OC1CC=C(C)C (configuration not stated)	nt	-9%	nt	nt
CSCC[C@H](NC=O)C(=O)N[C@@H](CC(C)C)C(=O)N[C@@H](Cc1ccccc1)C(=O)O	nt	-2%	nt	nt
COC(=O)/C=C/C(C)=C/C=C/C(C)=C/C=C/C=C(C)/C=C/C=C(C)/C=C/C(=O)O	nt	-5%	89µM*	nt
CCCC(=O)N(C1CC(C)C(C#N)(C#N)C1(C#N)C#N)N(C)C (configuration not stated)	13%[57.1 µM]	-13%	8.9µM*	2.5µM*
O=C(CCl)Nc1ccccc1C(=O)c1ccccc1	-10%	-4%	-2%	20µM*
COc1ccc(-n2c(=O)c(-c3ccccc3)nc3cnc(N4CCN(C)CC4)nc32)cc1	nt	-8%	-1%	nt
CN(C)CCCN(C(=O)CCOc1ccccc1)c1nc2ccc(F)cc2s1	-3%	-6%	?	0.63µM*
COC(=O)C1=C(C)Nc2ccc(C)cc2S1	-1%	-4%	71µM*	29%
NS(=O)(=O)c1cccc(NC(=O)c2cccs2)c1	-5%	-9%	25µM*	12%
CN(C)C(=O)NC1c2ccccc2-c2ccccc21	-10%	-4%	13%	-8%
COC(=O)[C@@H]1N2C(=O)[C@@H](NC(=O)C(C)Oc3ccccc3)[C@H]2SC1(C)C (some centres not stated)	-8%	nt	nt	-28%
Cc1ccc(-c2nc3cnccn3c2Nc2ccccc2)o1	13%	-20%	?	40µM*
COc1cc(-c2noc(C)c2C#CCCN2C(=O)c3ccccc3C2=O)cc(OC)c1OC	4%	nt	nt	2%
O=c1ccc2[n+]([O-])c3ccc(O)cc3oc-2c1	-5%	?	11µM*	?
CC1CCN(C(=O)COC(=O)/C=C/c2ccc(Br)o2)CC1	-3%	?	-29%	25µM*
CNc1nc(-c2ccccc2C)nc2ccccc12	nt	-15%	45µM*	nt
COC(=O)c1c(NC(=O)/C=C/C(=O)O)sc(C)c1-c1ccc(C)c(C)c1	-8%	-5%	89µM*	-2%
CC(C)NC(=O)COC(=O)c1ccccc1OCC(=O)Nc1ccc(Br)cc1	16%	nt	nt	18%
O/C(=C\c1nc2ccccc2nc1/C=C(\O)c1ccccc1)c1ccccc1	-1%	-5%	79µM*	4%
CCN1C(=O)[C@H]2[C@H]3CN=C(SCC(=O)c4ccccc4)N3[C@@](C)(C(=O)OC)[C@H]2C1=O	-6%	-7%	45µM*	44%
SMILES	TrxR1 substrate	KAT2A inh	VDR inhibitor	TrxR1 inh
CCN(Cc1ccccc1)C(=O)Cn1c(=O)n(Cc2ccccc2)c(=O)c2c1c1cc(OC)ccc1n2C	35%	-4%	2%	70%
O=C(Cn1c(=O)n(Cc2ccc(C(=O)NCc3ccc4c(c3)OCO4)cc2)c(=O)c2ccccc21)Nc1cccc(Cl)c1	0%	-2%	4%	12%
O=C(C=Cc1ccccc1)c1cccs1	-10%	nt	56µM*	71µM*
Cc1cccc(-c2nc3ccccc3c(=O)n2NC(=S)N(C)C)c1	-8%	-1%	50µM*	?
COc1cccc(C(=O)Nc2cccc(OCc3cc(=O)n4c5c(sc4n3)CCCC5)c2)c1	4%	1%	4%	11%
CCOC(=O)c1ccc(N2C(=O)CC(C(=O)OC)=C2C)cc1	3%	0%	?	?
Cn1ncc2cc(NC(=S)NC(=O)c3ccccc3)ccc21	-10%	-3%	-3%	25µM*
